Laboratory results taken from PubChem BioAssay AID504636 (National Center for Advancing Translational Sciences (NCATS), 2011).
The whole screen tested about 1,100 compounds, of which about 490 (45%) were called active. Another 33% or so got no clear call; they are omitted. The set was probably picked from earlier hits. This is one part of a sample in which actives are shown more often than they occur. Calls follow the shape of the full dose curve.

These molecules were tested against ATP-dependent 6-phosphofructokinase (Trypanosoma brucei brucei) (UniProt O15648) (assay: Tb PFK orthogonal confirmatory assay using ATP depletion (Kinase-Glo Plus) as an alternative measure of Tb PFK activity: Hit Validation). Details: Tb PFK enzyme, Kinase-Glo Plus luminescence; series mostly up to 57.5 µM.
Source text: Various species of the protozoan family Trypanosomatidae are responsible for a range of serious human diseases in tropical and subtropical areas of the world. […] Many of the disorders caused by trypanosomatids are fatal if left untreated, but most currently used drugs are inefficient and toxic.
Oxidative metabolism involving the mitochondrial tricarboxylic acid cycle and oxidative phosphorylation are repressed in these parasites, and recent RNA interference (RNAi) experiments have shown that even partial depletion of certain individual glycolytic enzymes can lead to the death of cultured parasites. One such glycolytic enzyme, phosphofructokinase (PFK), catalyzes the formation of fructose-1,6-bisphosphate (F1,6BP) and ADP from fructose-6-phosphate (F6P) and ATP, and in many metabolic circumstances makes an important contribution to the control of flux through the glycolytic pathway. As a specific glycolytic target, PFK is particularly attractive as it catalyzes the first irreversible step in glycolysis, and structural and kinetic studies have shown very substantial and essential differences from corresponding host enzymes, allowing for the discovery of parasite-selective inhibitors.
The primary qHTS data of T. brucei PFK and ADP-Glo confirmatory data are available in PubChem (AIDs: 485367 and 485368). A luminescent secondary assay was also performed that used luciferase-based nucleotide detection (Kinase-Glo Plus, Promega) similar to the qHTS, but which used ATP (rather than ADP) concentration as an alternate measure of T. brucei PFK activity. The assay measures substrate depletion (ATP) rather than product formation (ADP), coupled to an identical manner of luciferase-based signal detection. As such, compounds which truly act on T. brucei PFK produce a change in signal in the opposite direction of the primary qHTS assay, while compounds which affect the final luciferase reaction produce signal changes in identical directions. Compounds were screened as a concentration-titration series that ranged from 57uM to 0.7nM.
1. Verlinde, C.L., et al., Glycolysis as a target for the design of new anti-trypanosome drugs. Drug Resist Updat, 2001. 4(1): p. 50-65.
2. Albert, M.A., et al., Experimental and in silico analyses of glycolytic flux control in bloodstream form Trypanosoma brucei. J Biol Chem, 2005. 280(31): p. 28306-15.
3. […] J Mol Biol, 2009. 385(5): p. 1519-33.
NIH Molecular Libraries Probe Production Network [MLPCN]
NIH Chemical Genomics Center [NCGC]
PI Name: Dr. Malcolm Walkinshaw
Substrate buffer was dispensed into white, solid 1536-well plates at 3ul/well in 0.1M triethanolamine (TEA) buffer, pH 8.0, containing final concentrations of 5 mM MgCl2, 0.01% Tween20, 0.5 mM fructose-6-phosphate (F6P) and 0.1mM ATP. Then, 23nl of compounds or DMSO were delivered to each well using a pin tool. One ul T. brucei PFK (0.1M TEA, 0.01% Tween20, 0.1% bovine serum albumin (BSA) and 1.25nM PFK, final concentrations) was then dispensed, and plates were incubated at room temperature for 45 min. The luminescent detection reagent, Kinase-Glo Plus (Promega), was then added at 2ul/well and incubated for ten minutes at room temperature. The plates were measured on a ViewLux plate reader for luminescent signal using a clear filter with a one second exposure. The %Activity was determined from the corrected luminescence values. As no specific T. brucei PFK inhibitors have been identified in the literature, 1x (1.25nM) and 0x PFK enzyme controls (untreated) were included to normalize %Activity of identified inhibitors; 0x enzyme values corresponded to 100%Activity (full inhibition), while 1x PFK enzyme values were used to normalize 0% Activity (no inhibition). The Kinase-Glo Plus protocol varies from the primary screen in that it measures ATP, rather than ADP, concentration, and thus provides a measure of substrate depletion, rather than of product formation.
[…]
Also: nearly all actives have a fitted effect of over 60% in size.
Potency is read from the fitted curve at half-maximal effect.

Chain of ATP-dependent 6-phosphofructokinase (Trypanosoma brucei brucei) (O15648 whole entry, looked up): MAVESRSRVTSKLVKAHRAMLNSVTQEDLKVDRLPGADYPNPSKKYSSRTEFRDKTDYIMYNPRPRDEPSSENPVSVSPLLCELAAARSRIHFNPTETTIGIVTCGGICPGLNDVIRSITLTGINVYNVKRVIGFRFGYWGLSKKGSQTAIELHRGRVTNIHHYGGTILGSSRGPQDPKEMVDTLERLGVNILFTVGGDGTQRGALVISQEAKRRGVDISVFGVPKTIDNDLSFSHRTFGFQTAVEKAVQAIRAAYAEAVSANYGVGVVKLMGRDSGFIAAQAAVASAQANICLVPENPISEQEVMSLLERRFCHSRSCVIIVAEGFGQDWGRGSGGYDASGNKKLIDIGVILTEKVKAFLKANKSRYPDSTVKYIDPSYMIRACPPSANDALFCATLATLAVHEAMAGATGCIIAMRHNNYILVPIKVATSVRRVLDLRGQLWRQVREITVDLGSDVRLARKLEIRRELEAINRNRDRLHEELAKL

Row | Compound | Potency
1 | O=c1[nH]c2ccccc2n2c(-c3ccccc3)nnc12 | 6.01 µM (active)
2 | O=C1CSC(=S)N1/N=C/c1ccc(O)c([N+](=O)[O-])c1 | inactive
3 | CCc1ccc(NC(=O)C(=O)NNC(=O)c2cccs2)cc1 | inactive
4 | COc1ccc(N/C=C(\C2OC(=O)c3ccccc32)[N+](=O)[O-])cc1 (stereo unspecified) | inactive
5 | Cc1ccc(-c2nn(-c3ccccc3)cc2/C=C2\SC(=S)N(CCCCCC(=O)O)C2=O)o1 | 9.53 µM (active)
6 | C=CC1=C(C(=O)O)N2C(=O)[C@@H](NC(=O)/C(=N\OCC(=O)O)c3csc(N)n3)[C@H]2SC1 | 2.69 µM (active)
7 | CCn1nc(C(=O)NNS(=O)(=O)c2cc(/C=C/C(=O)O)cc(OC)c2OC)c2ccccc2c1=O | inactive
8 | C/C=C\C=C\C(=O)N1CC2(CC(c3cccc(NC(=O)/C(C)=C\C)c3)=NO2)C[C@H]1C(N)=O (stereo partly specified) | 9.53 µM (active)
9 | C=C(C)C(=O)Nc1cccc(C2=NOC3(C2)C[C@H](C(N)=O)N(C(=O)C(c2ccccc2)c2ccccc2)C3)c1 (stereo partly specified) | 1.51 µM (active)
10 | Cc1ccc(C)c(-c2nnc(NC(=O)CS(=O)(=O)c3ccccc3)o2)c1 | inactive
11 | O=C(Cc1ccc([N+](=O)[O-])cc1)N/N=C/c1ccco1 | 19 µM (active)
12 | COC(=O)CC(=O)N1CCN(c2ccc(Cl)c(Cl)c2)CC1 | 23.9 µM (active)
13 | COC(=O)c1[nH]c2ccccc2c1NC(=O)CN1CCCc2ccccc21 | inactive
14 | N#Cc1cccc(CSc2ncnc(N)n2)c1 | 13.5 µM (active)
15 | Cc1nn(Cc2ccc(Cl)c(Cl)c2)c(C)c1NC(=O)c1cc(C2CC2)on1 | 5.36 µM (active)
16 | OCCN1CCN(C(=S)c2ccc(-c3ccccc3)cc2)CC1 | 9.53 µM (active)
17 | FC(F)(F)C1CCCN(c2nsc3ccccc23)C1 (stereo unspecified) | 2.69 µM (active)
18 | Cn1ccc(=Nc2ccc(NC(=O)c3ccc(N=c4ccn(C)c5ccc([N+](=O)[O-])cc45)cc3)cc2)cc1 | inactive

Row | Compound | Potency
19 | O=C(CSc1nc(O)c(Cc2ccccc2)c(=O)[nH]1)Nc1nc2c(s1)CCCC2 | 6.75 µM (active)
20 | O=[N+]([O-])c1c(NCCO)cc(Sc2nc3ccccc3s2)c2nonc12 | 0.601 µM (active)
21 | CC(C)(C)c1nnc(NC(=O)C2c3ccccc3Oc3ccccc32)s1 | 19 µM (active)
22 | O=[N+]([O-])/C=C/c1ccc2c(ccn2Cc2ccccc2)c1 | 10.7 µM (active)
23 | CCOc1cccc(/C=N/N2C(=O)CSC2=S)c1O | 30.1 µM (active)
24 | O=c1ccnc(Nc2ccc(Cl)cc2)[nH]1 | 21.3 µM (active)
25 | O=C1CSC(=S)N1c1ccc(Cl)c(Cl)c1 | inactive
26 | Nc1nc(SCc2ccc([N+](=O)[O-])cc2)c2ncn(C3OC(CO)C(O)C3O)c2n1 (stereo unspecified) | 23.9 µM (active)
27 | O=C(NCc1ccc(Cl)c(Cl)c1)c1cccnc1 | 13.5 µM (active)
28 | OC(CNCc1ccc(Cl)c(Cl)c1)c1ccccc1 (stereo unspecified) | 21.3 µM (active)
29 | N/C(=N\OC(=O)Nc1ccc(Cl)c(Cl)c1)c1ncc(C(F)(F)F)cc1Cl | 26.9 µM (active)
30 | Cc1cccc(-n2c(N)c(C(=O)N3CCN(C)CC3)sc2=S)c1 | 6.01 µM (active)
31 | O=c1[nH]c(=S)[nH]c2[nH]c(=S)[nH]c12 | 1.35 µM (active)
32 | Cc1ccc(NC(=O)c2cc(-c3ccc(C)o3)nc3ccccc23)nc1 | 6.75 µM (active)
33 | Cn1sc(=O)c2cc(S(=O)(=O)NC3CC3)ccc21 | 7.57 µM (active)
34 | Cc1nc(N)nc(SCc2ccc([N+](=O)[O-])cc2)c1N | 10.7 µM (active)
35 | Cn1nnnc1NCc1ccc(Cl)c(Cl)c1 | 10.7 µM (active)
36 | Cc1c(C)c2ccc(OCC(=O)N3CCN(c4cccc(Cl)c4)CC3)cc2oc1=O | 4.78 µM (active)
